# Measurements from PubChem BioAssay AID1220 (Sanford-Burnham Center for Chemical Genomics, 2008).
# Screen size: about 190,000 compounds; about 1,300 (0.68%) were called active. No stated cut-off is given here; in the data, active means inhibition above about 50%; inactive means the rest. What follows is part of a selection rich in actives, with near analogues and random picks from the rest.
# Biological target: Mannose-6-phosphate isomerase (Homo sapiens) (UniProt P34949)
# Assay: human PMI inhibitors, high substrate, primary screen, biochemical, fluorescence intensity, high mannose 6-phosphate (AID 1220)
# Details: recombinant PMI enzyme, coupled fluorescence intensity; at 20 µM; hits give high values
# Mannose-6-phosphate isomerase (Homo sapiens), sequence (P34949 whole entry, looked up): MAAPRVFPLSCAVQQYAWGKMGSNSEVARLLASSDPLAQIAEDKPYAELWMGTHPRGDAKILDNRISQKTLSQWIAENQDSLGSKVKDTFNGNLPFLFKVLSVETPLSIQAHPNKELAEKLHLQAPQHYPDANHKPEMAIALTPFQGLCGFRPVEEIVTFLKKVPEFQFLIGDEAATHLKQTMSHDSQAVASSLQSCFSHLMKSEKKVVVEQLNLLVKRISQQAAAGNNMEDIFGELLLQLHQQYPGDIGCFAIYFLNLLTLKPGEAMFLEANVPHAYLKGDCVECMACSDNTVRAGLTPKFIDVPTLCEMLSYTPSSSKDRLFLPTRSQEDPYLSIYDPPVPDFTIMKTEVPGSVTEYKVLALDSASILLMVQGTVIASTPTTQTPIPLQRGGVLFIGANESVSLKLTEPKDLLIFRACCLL
row,SMILES,inhibition
1,CCOc1ccc(-c2csc(N)c2C(=O)OC)cc1,19.4% (inactive)
2,CCOC(=O)C1CCCN(C2CC(=O)N(c3ccc(C)cc3)C2=O)C1 (configuration not stated),-2.1% (inactive)
3,O=S(=O)(Nc1ccccc1O)c1cccc2cccnc12,11.7% (inactive)
4,CN1CCN(C(=O)C2=C[C@@H](c3ccccc3)C[C@@H](OCc3ccc(CO)cc3)O2)CC1,1.7% (inactive)
5,Cc1ccc(SC(C)C(=O)NCc2ccncc2)cc1 (configuration not stated),11.4% (inactive)
6,O=C(Oc1cccc2c(O)cccc12)c1ccccc1,23.5% (inactive)
7,CCOc1cc(Cl)c(NC(C)=O)cc1OCC,-3.5% (inactive)
8,CCC(=O)Nc1cc(C(C)C)c(O)cc1C,-2.4% (inactive)
9,O=S(=O)(c1ccc(Cl)cc1)N1CCN(Cc2ccc(O)c3ncccc23)CC1,45.3% (inactive)
10,Cc1cccc(OCc2nnc(SCC(=O)Nc3ccc(C)c(C)c3)o2)c1,17.5% (inactive)
11,Cc1cc(C)c(S(=O)(=O)Nc2cccc3nsnc23)c(C)c1,19.4% (inactive)
12,Cc1cc(NC(=O)C2CC2)ncc1NC(=O)C12CC3CC(CC(C3)C1)C2,5.3% (inactive)
13,O=C(NNc1nc(-c2ccccc2)c2cc(Br)ccc2n1)c1ccc(S(=O)(=O)N2CCCCC2)cc1,-0.2% (inactive)
14,C=CCOc1ccc(/C(CC)=N/O)c(OC)c1,6.3% (inactive)
15,COc1ccc(C(C)C)cc1S(=O)(=O)N1CCN(c2ccccc2)CC1,6.8% (inactive)
16,Nc1ccc(C2=Nc3cccc4cccc(c34)N2)cc1,23.6% (inactive)
17,COCCCNC(=S)Nc1cccc2ncccc12,54.4% (active)
18,Cn1nnnc1SCCNCc1ccc(Cl)cc1,3.8% (inactive)
19,COc1cc([N+](=O)[O-])cc2cc(C(=O)NC(C)(C)C)c(=O)oc12,15.7% (inactive)
20,Cc1cc(C)nc(N2N=C(c3ccccc3)CC2=O)n1,26.8% (inactive)
21,COC(=O)C/C=C/[C@@H](C)[C@@H](/C=N/OCC[C@@H]1C=C[C@H](OC(C)=O)[C@@H](COC(C)=O)O1)NS(=O)(=O)c1ccc(C)cc1,-6.1% (inactive)
22,Cc1ccc(OCCN(C)C(=O)CC2C(=O)NCCN2CC(C)(C)C)cc1 (configuration not stated),41.2% (inactive)
23,O=C(CSc1nnc(-c2ccco2)o1)NC1CCCCCC1,-4.7% (inactive)
24,Oc1ccc(/C=N/NC(=S)NCCN2CCOCC2)c(O)c1,-21.6% (inactive)
25,COc1cc(/C=C(\C#N)c2nc3ccccc3[nH]2)cc(Br)c1OCc1ccc(F)cc1,19.3% (inactive)
26,O=c1c2cc(NC(=S)NCc3cccnc3)ccc2nc2n1CCCCC2,1.2% (inactive)

row,SMILES,inhibition
1,Cc1ccc(S(=O)(=O)N(C(=O)c2ccncc2)c2ccc3oc4c(c3c2)CCCC4)cc1[N+](=O)[O-],1.1% (inactive)
2,O=C(/C=C/c1ccc(-c2ccccc2[N+](=O)[O-])o1)c1ccccc1,47.3% (inactive)
3,CCSC1=NCCN1S(=O)(=O)c1ccccc1,7.2% (inactive)
4,COc1ccc(C(=O)N/N=C/c2c(CO)cnc(C)c2O)cc1,-36.3% (inactive)
5,COC(=O)C1=C2SC(C)C(=O)N2C(N)=C(C#N)C1c1ccc(OC)c(OC)c1 (configuration not stated),51.3% (active)
6,CCOc1c(O)ccc(C2NC(=O)N(C)C(C)=C2C(=O)OC)c1[N+](=O)[O-] (configuration not stated),60.2% (active)
7,Cc1ccc2cccc(Oc3ccc([N+](=O)[O-])cc3[N+](=O)[O-])c2n1,23.3% (inactive)
8,CC1CCN(S(=O)(=O)c2ccc(C(=O)OCc3ccc4c(c3)OCO4)cc2)CC1,-5.5% (inactive)
9,CCOCCn1c(=NC(=O)/C=C/c2ccccc2Cl)sc2cc(NC(C)=O)ccc21,2.9% (inactive)
10,O=c1[nH]c2ccccc2n2c(-c3ccncc3)nnc12,0.5% (inactive)
11,O=C(Oc1c(CN2CCOCC2)cc(Cl)c2cccnc12)c1ccccc1Cl,57.1% (active)
12,CCOc1ccc(N/C(C)=C\C(=O)c2ccc3c(c2)OCCO3)cc1,61.4% (active)
13,CCn1c(SCC(=O)N/N=C/C=C/c2ccco2)nnc1-c1ccc(OC)cc1,52.6% (active)
14,COc1ccc(NC(=O)CSc2ccc(F)cc2)cc1S(=O)(=O)N1CCCCC1,8.6% (inactive)
15,CCCCCCOC1(c2ccccc2)OC(=O)c2ccccc21 (configuration not stated),11.5% (inactive)
16,CCOC(=O)c1cc2c(ccn2C)n1Cc1cc(C)ccc1C,22.9% (inactive)
17,COc1ccc(-n2c(C(C)n3nc(C)c([N+](=O)[O-])c3C)n[nH]c2=S)cc1 (configuration not stated),-11.8% (inactive)
18,S=C1NCCOCCOCCNC(=S)N2CCOCCOCCN1CCOCCOCC2,11.7% (inactive)
19,CCn1cc(S(=O)(=O)CC(=O)Nc2ccc3c(c2)OCCO3)c2ccccc21,53.3% (active)
20,COc1ccc(C2CC(=O)N3CN(c4ccc(C)c(Cl)c4)CSC3=C2C#N)cc1 (configuration not stated),19.1% (inactive)
21,O=C(CN1C(=O)c2ccccc2C1=O)N1CCOCC1,7.3% (inactive)
22,COc1ccc(NCc2ccc(OC)c(OC)c2)cc1,60.3% (active)
23,CC1(C)Cc2c(ccc3ccccc23)/C(=C/C(=O)N2CCCCC2)N1,-2.6% (inactive)
24,CCOC(=O)c1cc(CC)sc1/N=C/c1c(O)ccc2ccccc12,60.7% (active)
25,CNc1nc(C)c(C(=O)OCC(=O)OC)s1,-0.1% (inactive)
26,COc1cc(C2C3=C(Nc4ncnn42)c2ccccc2CC3)cc(OC)c1OC (configuration not stated),51.9% (active)

row,SMILES,inhibition
1,CCc1ccc(Nc2nnc(SCC(=O)Nc3sccc3C(N)=O)s2)cc1,11.1% (inactive)
2,O=C1C(Nc2ccc(O)cc2)=C/C(=N/S(=O)(=O)c2cccs2)c2ccccc21,47.6% (inactive)
3,COC(=O)c1ccc(NC(=S)NC2c3ccccc3CC2O)cc1 (configuration not stated),15.2% (inactive)
4,O=C(CN(c1ccc(Br)cc1)S(=O)(=O)c1ccc(Cl)c([N+](=O)[O-])c1)NCCc1ccccc1,-3.9% (inactive)
5,C/C(=C\C(=O)N1CCc2ccccc21)C(=O)O,61.3% (active)
6,COCCNC(=O)/C(C#N)=C/c1ccc(-c2ccc(OC)cc2[N+](=O)[O-])o1,42.2% (inactive)
7,CCOC(=O)N1CCC(NC(=O)c2ccc3c(c2)N(C)CCS3)CC1,55.2% (active)
8,CCN(CC)CCNC(=O)CSc1c2c(nc3cc(Cl)ccc13)CCCC2,56.3% (active)
9,CC(C)(C)c1ccc(OCC(=O)N/N=C/c2ccsc2)cc1,54.9% (active)
10,CCCCSc1cnn(-c2ccccc2)c(=O)c1SCCCC,5.9% (inactive)
11,O=C(Oc1ccc(NC2=C(Cl)C(=O)c3ccccc3C2=O)cc1)c1ccc([N+](=O)[O-])cc1,32.9% (inactive)
12,COc1ccc(N/C=C(\C(C)=O)c2ccc(OC)c(OC)c2)cc1OC,42.8% (inactive)
13,Cc1cccc(C)c1-n1cccc1/C=C1\SC(=S)N(c2cccc(C(=O)O)c2)C1=O,3% (inactive)
14,Cc1cc(N2CCCC2)nc2ccc(NC(=S)NCCCOC(C)C)cc12,-3.8% (inactive)
15,CCOc1cc(NC(=S)NCC2CCCO2)c(OCC)cc1NC(=O)c1cccc(F)c1 (configuration not stated),53.7% (active)
16,CCOC(=O)c1oc2ccccc2c1NC(=O)COC,-10.9% (inactive)
17,CCCCCCCCNc1nc(Cl)nc(NCCN2CCOCC2)n1,-7.1% (inactive)
18,CCc1ccccc1NC(=O)Nc1ccc(F)cc1F,-2.1% (inactive)
19,O=C1CSC(c2cccc(Cl)c2Cl)N1c1ccccn1 (configuration not stated),12.3% (inactive)
20,C=CCSc1nnc(NC(=O)c2cn(CC)c3nc(C)ccc3c2=O)s1,-1.9% (inactive)
21,Cc1ccc(-c2cc(C(=O)O)c3cc(Br)ccc3n2)o1,-44.6% (inactive)
22,C/C(=C\C=C(C#N)C#N)c1cc(C#N)c(N)o1,70.9% (active)
23,CCc1nnc(N/N=C/c2ccccc2F)n1N,5.2% (inactive)
24,COc1ccc(CNc2ccc(C)c(C)c2)cc1,9.2% (inactive)
25,O=C(NCCNS(=O)(=O)c1ccccc1)N1CCOCC1,-0.7% (inactive)
26,COc1ccc2[nH]c(=O)c(CNc3ccc(C)c(C)c3)cc2c1,48.9% (inactive)

row,SMILES,inhibition
1,COc1cccc(/C=N/NC(=O)C(=O)N/N=C/c2cccc(OC)c2O)c1O,-27.8% (inactive)
2,CCc1ccc2c(c1)c1nc(C)sc1n2CC,55.2% (active)
3,CCc1ccccc1NC(=O)c1onc(C)c1Cl,-3.2% (inactive)
4,Cc1cccc(NCC(=O)N/N=C\c2cccc(Oc3ccccc3)c2)c1,12.6% (inactive)
5,COc1cc(C(c2sc3nc(C)nn3c2O)N2CCc3ccccc3C2)cc(OC)c1OC (configuration not stated),5.1% (inactive)
6,Cc1nc(-c2ccccc2)cn(O)c1=O,65.6% (active)
7,COc1ccc(NC(=O)Nc2cc(NC(=O)Nc3ccc(OC)cc3)c(C)nc2C)cc1,-8.6% (inactive)
8,O=C(CO/N=C/c1ccc(OC(F)F)cc1)NC1CCCC1,0.6% (inactive)
9,CCOC(=O)c1c(C)oc2c1c(C(c1ccccc1)N1CCOCC1)c(O)c1ccccc12 (configuration not stated),30.5% (inactive)
10,O=C(NC(=S)N1CCCCC1)c1cccnc1,-1.5% (inactive)
11,O=c1c2c3c(sc2nc2n1CCCCC2)C(O)CCC3 (configuration not stated),8.9% (inactive)
12,O=C(Cc1ccc(Cl)cc1)N/N=C/c1cccs1,15.1% (inactive)
13,OCc1nc2ccccc2n1CCCOc1ccccc1,-6.4% (inactive)
14,O=C(COC(=O)[C@H](Cc1ccccc1)NC(=O)c1ccco1)NC(c1ccccc1)c1ccccc1,11.5% (inactive)
15,C=CCOn1c(=O)c(-c2ccccc2)[n+]([O-])c2ccccc21,12% (inactive)
16,O=C1Nc2ccc(NS(=O)(=O)c3cccs3)c3cccc1c23,65.7% (active)
17,CCN(c1ccccc1)S(=O)(=O)c1ccc2[nH]cc(C(=O)N3CCOCC3)c(=O)c2c1,8.3% (inactive)
18,CCN(C(=O)CSc1nnc(-c2ccncc2)n1-c1ccccc1)C1CCS(=O)(=O)C1 (configuration not stated),-2.5% (inactive)
19,COc1ccc(S(=O)(=O)N(CC(C)C)CC(C)C)c2cccnc12,10.4% (inactive)
20,O=[N+]([O-])c1ccc(Cc2ccncc2)cc1,-1.9% (inactive)
21,O=C1NC(c2ccccc2)=C(c2nc3ccccc3s2)C(c2ccccc2)N1 (configuration not stated),14.1% (inactive)
22,COc1ccc(C2CC(c3c(Cl)cccc3Cl)n3nc(N)nc3N2)cc1 (configuration not stated),56.3% (active)
23,CC1CCCC(NC(=O)COC(=O)CSc2ccc3ccccc3c2)C1C (configuration not stated),7.7% (inactive)
24,Cc1ccc(NC(=S)Nc2ccc(S(=O)(=O)N3CCOCC3)cc2)cc1S(=O)(=O)N1CCOCC1,-1.2% (inactive)
